Screening results from PubChem BioAssay.
Menin MLL FP TR – inhibitors of human menin-MLL interaction, mutant MLL peptide; AID 1768; Menin + Texas Red MLL mutant peptide, fluorescence polarization; Potency, µM (titrated, usually from 61.6 µM), without a hit: at the highest dose FP activity change, negative = inhibition, actives largely listed as inhibitors; 270,000 compounds, 0.23% hits; active = well fitted inhibition curve with a large enough effect in the polarisation, with a control signal flat, not every such curve was filed as active; inconclusive = small, poorly fitted or top-dose-only effect, or effect the other way, or a change in a side signal; inactive = no such curve, though single readings can be large or run the other way; the % refers to the polarisation; also: potency is read from the fitted curve at half-maximal effect; % of control where 0% means no effect
MLL CXXC-DNA inh – MLL CXXC-DNA interaction inhibition; MLL-CXXC / FITC-HOXA9 DNA fluorescence polarization; Potency, µM (doses to about 115 µM), for the others: at the top dose activity change, negative = inhibition, hits mostly inhibitors; 290,000 compounds, 0.037% hits; active = well fitted inhibition curve with a large enough effect in the polarisation, with a control signal flat, not every such curve was filed as active; inconclusive = small, poorly fitted or top-dose-only effect, or effect the other way, or a change in a side signal; inactive = no such curve, though single readings can be large or run the other way; the % refers to the polarisation; also: potency is read from the fitted curve at half-maximal effect
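Purified MLL-CXXC (added from a 7 uM solution) was preincubated 5 min at ambient with pinned compounds in 50 mM Tris-HCl pH 7.5, 50 mM NaCl, 1 mM DTT, 0.05% BSA. Fluorescein-labeled HOX-A9 DNA (50 nM solution) followed, 30 min, then polarization read.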
Menin MLL FP FL – inhibitors of human menin-MLL interaction, wild-type MLL peptide. Fluorescence polarization, fluorescein-MLL peptide displacement from menin. FP activity change, % at 61.4 µM. 290,000 tested, under 10 active. AID 1766; active = well fitted curve in the direction sought with a large enough effect in the polarisation, not every such curve was filed as active; inconclusive = small, poorly fitted or top-dose-only effect, or effect the other way, or a change in a side signal; inactive = no such curve, though single readings can be large or run the other way; the % refers to the polarisation; also: % of control where 0% means no effect
PINK1 expr mod – changes PINK1 expression; PINK1 immunofluorescence, high-content cytometry, 24 h; Potency, µM (titrated, usually from 76.6 µM), for inactives: at the top dose activation (PINK1 increase), actives largely listed as activators; 410,000 compounds, 0.2% hits; AID 624263; active = well fitted activation curve with a large enough effect; inconclusive = small, poorly fitted or top-dose-only effect; cell line not stated here; also: potency is read from the fitted curve at half-maximal effect; % of control where 0% means no effect; nearly all actives have a fitted effect of over 65% in size
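Fluorescence from anti-PINK1 antibody, together with nuclear and cell stains, was scanned on a laser-scanning cytometer. Before staining, stable-line cells were incubated 24 hours with compounds at 5 concentrations; primary antibody 12 h at 10 degrees C.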
Epigenetic reg – derepresses silenced GFP reporter in murine cells; murine LDR cells, GFP reporter derepression, 30 h; Potency, µM (titrated, usually from 53.9 µM), inactives show at the top dose GFP activation, actives largely listed as activators; 280,000 compounds, 0.2% hits; active = well fitted activation curve with a large enough effect; inconclusive = small, poorly fitted or top-dose-only effect; also: potency is read from the fitted curve at half-maximal effect; % of control where 0% means no effect; nearly all actives have a fitted effect of over 60% in size
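GFP-positive cell count by laser-scanning cytometry (objects 20–120 um) after 30 h, 37 C compound exposure of murine LDR cells; reporter is CMV-GFP integrated at a silenced locus, inducible by HDAC or DNMT inhibitors.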
ClpP mod – qHTS Assay for Activators of ClpP | ATP-dependent Clp protease proteolytic subunit (Bacillus subtilis (strain 168)), P80244 | 340,000 compounds, 1.9% hits | Potency, µM (titrated, usually from 57.5 µM), for the others: at the top dose activity change, negative = active | purified B. subtilis ClpP, FRET peptide cleavage, 20 min; active = well fitted falling curve with a large enough effect; inconclusive = small, poorly fitted or top-dose-only effect; inactive = no such curve, though single readings can be large or run the other way; also: potency is read from the fitted curve at half-maximal effect; the source files actives as falling curves though it sought activators and does not explain the sign; nearly all actives have a fitted effect of over 65% in size
Target sequence (P80244 whole entry, looked up): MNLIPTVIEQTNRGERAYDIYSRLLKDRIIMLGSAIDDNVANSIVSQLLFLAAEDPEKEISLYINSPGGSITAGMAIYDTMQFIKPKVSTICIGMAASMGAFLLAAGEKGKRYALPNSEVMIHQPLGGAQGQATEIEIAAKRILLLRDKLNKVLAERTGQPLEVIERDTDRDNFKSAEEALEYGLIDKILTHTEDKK
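Purified B. subtilis ClpP, 10 microg/mL final in Tris/HCl pH8 with KCl, BSA, glycerol and Tween-20, cleaved an Abz/nitrotyrosine-quenched decapeptide. Fluorescence (ex 320, em 430) was read at 0 and 20 min at room temperature. Delta was normalized to 5.8 microM ADEP and DMSO/no-enzyme controls.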
Active calls of the source: *; [ ] = remark or other dose. An excerpt weighted towards active compounds, which were near 1.9% of everything screened.

`CCNC(=S)NN=C1CCC(C(C)(C)C)CC1` (configuration not stated) gave Menin MLL FP TR -1%, MLL CXXC-DNA inh -16%, Menin MLL FP FL -2, PINK1 expr mod 2%, Epigenetic reg 1% and ClpP mod 28µM*.
COc1ccc(CNC(=O)COC(=O)c2cc(-c3ccc(Cl)s3)nc3ccccc23)cc1 was read as Menin MLL FP TR inconclusive, MLL CXXC-DNA inh 23%, Menin MLL FP FL inconclusive, PINK1 expr mod 14%, Epigenetic reg 0% and ClpP mod 25µM*.
`CC(=O)NC(Cc1ccc(O)cc1)C(=O)NCC(N)C(=O)c1ccccc1` (configuration not stated) gave PINK1 expr mod 1% and ClpP mod -1%.
COc1ccc(OC)c(C(=O)N(Cc2cc3cccc(C)c3nc2N2CCC(O)CC2)C2CC2)c1 was read as PINK1 expr mod 1%.
For CN(C)C(=O)CCC(=O)NCC1Cc2cccc(-c3ccccc3C(F)(F)F)c2O1 (configuration not stated) the results were PINK1 expr mod 0%.
O=c1c(Cl)c(NCCO)ncn1-c1ccccc1 was read as Menin MLL FP TR 7%, MLL CXXC-DNA inh -2%, Menin MLL FP FL 4, PINK1 expr mod 1%, Epigenetic reg 2% and ClpP mod 28µM*.
For CCCCOc1ncnc2c1[nH]c1ccccc12 the results were Menin MLL FP TR 11%, MLL CXXC-DNA inh 5%, Menin MLL FP FL 0, PINK1 expr mod 0%, Epigenetic reg 1% and ClpP mod 18µM*.
Screening COc1ccc(-c2cc3ccccc3n2CC(O)CN2CCCCC2)cc1 (configuration not stated) returned MLL CXXC-DNA inh 1%, Menin MLL FP FL -1, PINK1 expr mod -1%, Epigenetic reg 2% and ClpP mod 3%.
Screening CCc1ccc2nc3nc(C)cc(C)c3c(N)c2c1 returned Menin MLL FP TR -18%, MLL CXXC-DNA inh inconclusive, Menin MLL FP FL 1, Epigenetic reg -2% and ClpP mod 11µM*.
OCC1CCCN(c2nc3cc4c(cc3cc2CNCc2cccc(C(F)(F)F)c2)OCO4)C1 (configuration not stated) was read as PINK1 expr mod 0%.
Screening Cc1cc(C)n(-c2ccc(C(=O)NCC3Cc4cc(-c5cnccn5)ccc4O3)cc2)n1 (configuration not stated) returned PINK1 expr mod 0%.
Cc1cc2n(n1)C(c1sccc1C)Nc1c(C)cccc1-2 (configuration not stated) was read as Menin MLL FP TR 3%, MLL CXXC-DNA inh -9%, Menin MLL FP FL 0, PINK1 expr mod 1%, Epigenetic reg -2% and ClpP mod 28µM*.
Screening CCCN1CCN(CCCNC(=O)Cn2c(-c3cccs3)cc3ccccc32)CC1 returned PINK1 expr mod -1%, Epigenetic reg 0% and ClpP mod 35µM*.
CCC1c2ccc(C)n2CCN1C(=O)Nc1ccccc1C(=O)OC (configuration not stated) was read as Menin MLL FP TR -3%, MLL CXXC-DNA inh 6%, Menin MLL FP FL 5, PINK1 expr mod 0%, Epigenetic reg 4% and ClpP mod 35µM*.
`Cc1ccc(-c2nnn(CC(=O)Nc3ccc4nn(-c5ccccc5)nc4c3)n2)o1` gave Menin MLL FP TR -19%, MLL CXXC-DNA inh 5%, Menin MLL FP FL 7, PINK1 expr mod 6%, Epigenetic reg 0% and ClpP mod 14µM*.
Screening Cc1ccccc1Cc1c(C)nc2c(C(=O)N3CCN(Cc4ccc5c(c4)OCO5)CC3)cnn2c1C returned PINK1 expr mod -2%[38.3 µM] and ClpP mod 32µM*.
Screening CCOC(=O)Cn1nc(/C=C/c2ccc(C)cc2)ccc1=O returned Menin MLL FP TR -12%, MLL CXXC-DNA inh 1%, Menin MLL FP FL 3, PINK1 expr mod -3%, Epigenetic reg 4% and ClpP mod 32µM*.
For CCN1CCCC1CNC(=O)c1cnn(-c2ncc(C)c(-c3ccc(F)cc3)n2)c1C(C)C (configuration not stated) the results were PINK1 expr mod -1%.
Screening Cc1ccc2[nH]c(=O)c(CNC(C)(C)C)cc2c1 returned Menin MLL FP TR -9%, MLL CXXC-DNA inh 1%, Menin MLL FP FL -5, PINK1 expr mod -1%, Epigenetic reg -1% and ClpP mod 14µM*.
